In assay [1] the target is Cellular tumor antigen p53 (Homo sapiens) (UniProt P04637). Put plainly: TOX21_p53_BLA_p2_ratio: Tox21 HCT-116 p53 Agonism Beta-lactamase Assay, Ratio, Phase 2 (AID 2283592). The essentials:
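In this cell-based reporter format, HCT116 cells were dosed with chemicals delivered from DMSO by 217-fold dilution and incubated 16 h at 37C. Emission at 460 and 530 nm after 2 h CCF4-AM loading provided the ratio, fitted upward versus DMSO.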

Assay [2] is described as follows: TOX21_p53_BLA_p3_viability: Viability Assessment in the Tox21 HCT-116 p53 Agonism Beta-lactamase Assay, Phase 3 (AID 2283593).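 Note: cells exposed to compound for 16 h before reading.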 The essentials:
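HCT-116 cells (4000/well) rested 5 h at 37C, then got DMSO compounds by pin tool (217-fold dilution) for 16 h at 37C, 5% CO2. After the bla read, CellTiter-Glo was added and luminescence read at 30 min, room temperature.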

Assay [3] deals with Cellular tumor antigen p53 (Homo sapiens) (UniProt P04637). Put plainly: TOX21_p53_BLA_p3_ratio: Tox21 HCT-116 p53 Agonism Beta-lactamase Assay, Ratio, Phase 3 (AID 2283596). A digest of the protocol:
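HCT116 p53-bla cells (4000/well) given compound in DMSO (217-fold dilution) after 5 h, incubated 16 h at 37C. CCF4-AM substrate 2 h at room temperature; 460/530 nm emission ratio, gain fitted against DMSO.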

A short description of assay [4]: TOX21_p53_BLA_p4_viability: Viability Assessment in the Tox21 HCT-116 p53 Agonism Beta-lactamase Assay, Phase 4 (AID 2283597).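 Note: hits lower the luminescence signal meaning cytotoxicity.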 The essentials:
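We seeded HCT116 p53 reporter cells at 4000/well and waited 5 h. We then added compounds in DMSO at a 217-fold dilution and incubated for 16 h. Viability was read as CellTiter-Glo luminescence after 30 min at RT.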

Assay [5] in a line: TOX21_p53_BLA_p5_viability: Viability Assessment in the Tox21 HCT-116 p53 Agonism Beta-lactamase Assay, Phase 5 (AID 2283600). The essentials: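 Compounds, pinned from DMSO at 217-fold dilution, were left on the cells for 16 h. The viability endpoint was ATP content measured by CellTiter-Glo luminescence, where falling signal reflects cytotoxicity.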
The target in assay [6] is Cellular tumor antigen p53 (Homo sapiens) (UniProt P04637). Put plainly: TOX21_p53_BLA_p4_ratio: Tox21 HCT-116 p53 Agonism Beta-lactamase Assay, Ratio, Phase 4 (AID 2283601). A digest of the protocol:
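HCT116 cells carrying an inducible beta-lactamase reporter were plated at 4000 cells/well, rested 5 h, then exposed to compounds in DMSO (217-fold dilution) for 16 h at 37C. CCF4-AM substrate was loaded 2 h at room temperature; 460/530 nm emission ratio scored gain-of-signal versus DMSO.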

Assay [7] has the same target. Nature of the assay: TOX21_p53_BLA_p5_ratio: Tox21 HCT-116 p53 Agonism Beta-lactamase Assay, Ratio, Phase 5 (AID 2283599). The essentials: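 HCT-116 cells carrying a p53-inducible beta-lactamase reporter were seeded at 4000 cells/well and dosed after 5 h with compound in DMSO (217-fold dilution). After 16 h at 37C, CCF4-AM substrate was added for 2 h, and the 460/530 nm emission ratio was scored as gain-of-signal versus DMSO.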

Assay [8] has as its target Thyroid hormone receptor alpha (Rattus norvegicus) + Thyroid hormone receptor beta (Rattus norvegicus) (UniProt P18113+P63059). Nature of the assay: TOX21_TR_LUC_GH3_Antagonist_Followup: Tox21 GH3 Thyroid Hormone Receptor Antagonism Luciferase Follow-Up Assay (AID 2283942). A digest of the protocol:
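Rat pituitary GH3 cells with a TRα/TRβ-driven luciferase reporter, 5 h attachment, then 15 concentrations (92 uM to 5nM final) plus 1.0 nM T3 agonist, 24 h at 37C/5% CO2. ONE-Glo luminescence; signal change fitted against DMSO baseline.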

A further assay deals with THRA (gene 7067) (UniProt P10827). Nature of the assay: TOX21_TRA_COA_Antagonist_Followup_ratio: Tox21 Thyroid Hormone Receptor alpha Antagonism through Coactivator Recruitment Follow-Up Assay, Ratio (AID 2283953). A digest of the protocol:
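520:495 nm emission ratio (excitation 340 nm) reports fluorescein-SRC-2 peptide recruitment to GST-TRα LBD by TR-FRET with Tb anti-GST antibody. Values were normalized to DMSO (0%) and T3 control wells (100%); loss of signal indicated antagonism.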

Assay [9] has as its target THRB (gene 7068) (UniProt P10828). Nature of the assay: TOX21_TRB_BLA_Antagonist_Followup_ratio: Tox21 Thyroid Hormone Receptor beta Antagonism Beta-lactamase (BLA) Follow-Up Assay, Ratio (AID 2283958). The essentials: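 HEK293T TRb-bla (GAL4 DBD + hTRβ LBD), 2% cs-FBS phenol red-free DMEM, 5 h attach; cpds 11-pt triplicate, 18 h 37C; CCF4-AM 2 h RT; 460/530 ratio vs DMSO; CellTiter-Glo viability same wells.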

Assay [10] can be described thus: TOX21_TRB_BLA_Antagonist_Followup_viability: Viability Assessment in the Tox21 Thyroid Hormone Receptor beta Antagonism Beta-lactamase (BLA) Follow-Up Assay (AID 2283961). A digest of the protocol: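 Viability read as CellTiter-Glo ATP luminescence (loss of signal = cytotoxicity) in the same plates as the TRβ-bla readout. TRβ-LBD/GAL4 UAS-bla HEK293T cells were exposed to compounds, 11 concentrations in triplicate, for 18 h at 37C/5% CO2.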

Assay [11] concerns the target THRB (gene 7068) (UniProt P10828). Put plainly: TOX21_TRB_COA_Antagonist_Followup_ratio: Tox21 Thyroid Hormone Receptor beta Antagonism through Coactivator Recruitment Follow-Up Assay, Ratio (AID 2283967). The essentials: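 Cell-free TR-FRET coactivator recruitment with GST-tagged TRβ LBD (5.0 nM) and fluorescein-labeled SRC-2 peptide (200 nM) detected by terbium anti-GST antibody (2 nM). The 520:495 nm emission ratio was normalized to DMSO (0%) and T3 (100%).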

Assay [12] is described as follows: TOX21_TR_RXR_BLA_Antagonist_Followup_viability: Viability Assessment in the Tox21 Thyroid Hormone Receptor beta Retinoid X Receptor alpha (RXRa) Antagonism Beta-lactamase (BLA) Follow-Up Assay (AID 2283979). The essentials: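 RXRa-UAS-bla HEK293T cells seeded 2,500/well in phenol red-free DMEM with 2% charcoal-stripped FBS, attached 5 h, then exposed to compounds at 11 concentrations in triplicate for 16 h at 37C/5% CO2. Viability read by CellTiter-Glo ATP luminescence; bidirectional fit versus DMSO.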

Structures are written as SMILES. Inconclusive results are not listed. The source made the active and inactive calls. Rule for the calls: active = hit-call score of the fitted dose curve at least 0.9, where 1 is the maximum; inconclusive = response in the unintended direction; inactive = score below 0.9.

Sequence of Cellular tumor antigen p53 (Homo sapiens) (P04637 whole entry, looked up): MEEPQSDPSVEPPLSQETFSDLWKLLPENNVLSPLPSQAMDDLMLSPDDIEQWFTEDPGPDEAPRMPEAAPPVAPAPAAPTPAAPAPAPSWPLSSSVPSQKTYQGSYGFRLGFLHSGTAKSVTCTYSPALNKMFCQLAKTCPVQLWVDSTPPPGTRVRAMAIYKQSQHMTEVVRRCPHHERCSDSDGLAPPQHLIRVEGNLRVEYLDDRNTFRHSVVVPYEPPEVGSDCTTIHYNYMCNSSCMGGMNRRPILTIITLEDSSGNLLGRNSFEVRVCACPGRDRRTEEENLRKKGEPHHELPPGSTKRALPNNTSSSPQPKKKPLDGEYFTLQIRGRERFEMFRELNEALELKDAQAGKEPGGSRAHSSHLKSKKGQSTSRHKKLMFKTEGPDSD
Sequence of THRB (gene 7068) (P10828 whole entry, looked up, the tested form may be a part): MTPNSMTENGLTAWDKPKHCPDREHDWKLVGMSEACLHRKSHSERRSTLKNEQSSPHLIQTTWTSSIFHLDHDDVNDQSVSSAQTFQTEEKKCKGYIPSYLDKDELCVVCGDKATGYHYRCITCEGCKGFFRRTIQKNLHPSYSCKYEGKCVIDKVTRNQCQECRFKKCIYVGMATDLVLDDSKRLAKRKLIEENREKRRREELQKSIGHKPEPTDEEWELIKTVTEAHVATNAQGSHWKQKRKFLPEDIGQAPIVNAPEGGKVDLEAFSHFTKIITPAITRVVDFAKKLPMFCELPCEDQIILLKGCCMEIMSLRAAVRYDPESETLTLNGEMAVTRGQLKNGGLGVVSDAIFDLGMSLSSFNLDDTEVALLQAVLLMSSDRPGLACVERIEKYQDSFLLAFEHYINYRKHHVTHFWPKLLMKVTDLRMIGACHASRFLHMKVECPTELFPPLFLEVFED
Sequence of THRA (gene 7067) (P10827 whole entry, looked up, the tested form may be a part): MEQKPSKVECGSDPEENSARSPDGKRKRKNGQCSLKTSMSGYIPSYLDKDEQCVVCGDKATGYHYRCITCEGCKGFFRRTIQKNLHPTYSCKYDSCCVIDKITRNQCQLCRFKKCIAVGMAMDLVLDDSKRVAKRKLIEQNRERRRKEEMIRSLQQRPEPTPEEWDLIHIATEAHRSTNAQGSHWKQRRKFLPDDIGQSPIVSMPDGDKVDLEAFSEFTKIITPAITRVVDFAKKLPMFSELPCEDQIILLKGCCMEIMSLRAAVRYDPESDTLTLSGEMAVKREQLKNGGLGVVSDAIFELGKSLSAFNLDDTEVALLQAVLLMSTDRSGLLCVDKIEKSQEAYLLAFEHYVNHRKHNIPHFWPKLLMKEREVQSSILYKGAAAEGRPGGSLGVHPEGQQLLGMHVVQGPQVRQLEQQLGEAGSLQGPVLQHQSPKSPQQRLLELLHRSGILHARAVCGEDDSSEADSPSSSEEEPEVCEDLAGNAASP

By AC50 is commonly meant the concentration giving half of the maximal activity seen. Turning to `CNc1ccc(C(=O)CC(O)CCC(C)C2OC(=O)CC(O)CC(=O)CC(O)CC(O)CC(O)CC(O)CC3(O)CC(O)C(C(=O)OC)C(CC(O[C@@H]4O[C@H](C)[C@@H](O)[C@H](N)[C@@H]4O)/C=C/C=C/C=C/C=C/C=C/C=C/C=C/C2C)O3)cc1` (some centres undefined) (tested in a mixture with another compound), the AC50 in [1] was 37.8 µM (active). Besides, the molecule was classed as inactive in assay [2], in [3], in assay [4], in [5] and in assay [6].
For the molecule `CC(=O)[C@H]1CC[C@H]2[C@@H]3CC[C@@H]4C[C@H](O)CC[C@]4(C)[C@H]3CC[C@]12C`, the result in assay [1], in assay [2], in assay [3], in assay [4], in [7] and in assay [5] was inactive. Besides, the result (in assay [6]; in assay [8]; with THRA (gene 7067); with THRB (gene 7068) [9]; in [10]; with THRB (gene 7068) [11]) was inactive. Besides, the result in assay [12] was inactive.
